Source: PubChem BioAssay (several laboratories)
Shown are actives, neighbours in structure and some others; about 4.2% of the full set was active somewhere.
CD11b adhes inh – inhibitors of CD11b/CD18 adhesion to fibrinogen, primary screen, K562 cells, luminescence | Integrin beta-2 (Homo sapiens) + Integrin alpha-M (Homo sapiens), P05107+P11215 | ATPlite luminescence; Mn2+ added to activate the integrin | inhibition, % at 10 µM | actives 0.54% (n = 93,000);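 active = primary inhibition of 50% or more at 10 µM, then 40% or more on retest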
Ec RNAP inh – E. coli RNAP inhibitors, biochemical; DNA-directed RNA polymerase subunit beta (Escherichia coli (strain K12)), P0A8V2; AID 559, 2006; inhibition, %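 (tested at 10 µM)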; actives 0.2% (n = 62,000); E. coli RNA polymerase, fluorescence transcription assay; in the data active = inhibition above about 20%;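 also: 0% = enzyme without compound and 100% = no enzyme blank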
CD11b adhes enh – enhancers of CD11b/CD18 adhesion to fibrinogen, primary screen, K562 cells, luminescence | Integrin beta-2 (Homo sapiens) + Integrin alpha-M (Homo sapiens), P05107+P11215 | ATPlite luminescence | activation, % at 10 µM | actives 0.07% (n = 93,000);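 active = 10 µM primary screen giving 50% or more activity, confirmed by 40% or more on retest at that dose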
Pyk2 oligo antag – antagonists of Pyk2 self-association, primary screen, Q293 cells, FERM NanoBiT luminescence, HTS. stronger effect = lower value. z-score (the deposit names both 25 µM and 10 µM). actives 0.83% (n = 99,000);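 active = Z-score of -3 or lower, scaled per plate to the spread of control and sample wells; inactive = z-score above -3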;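 also: negative z-score means lost luminescence so less FERM oligomerization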
Cav32 inh – Cav3.2 calcium influx blockers – cell-based, Fluo-4 calcium fluorescence, FDSS, MLSMR library, primary screen; Voltage-dependent T-type calcium channel subunit alpha-1H (Homo sapiens), O95180; Cav3.2-expressing cells; stronger effect = lower value; B-score at 10 µM; actives 4% (n = 100,000); AID 449739, 2010;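 active = single-dose well whose peak fluorescence ratio is a statistical outlier from its plate by either plate-standardised score or position-corrected B-score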
Starred values were filed as active, the others as inactive; nt = no result given.

SMILES	CD11b adhes inh	Ec RNAP inh	CD11b adhes enh	Pyk2 oligo antag	Cav32 inh
COc1ccc(NC(=O)Nc2ccc(N3CCCC3=O)cc2)cc1OC	-8	3	2	1.4	1.2
S=C(Nc1ccccc1Oc1ccccc1)Nc1cccc(Cl)c1Cl	98	nt	-7	nt	nt
CCn1c(SCC(=O)Nc2nc(-c3ccccc3)cs2)nnc1-c1ccccc1O	100	3	-12	-3.1*	nt
Cn1c(NC(=O)c2cc(-c3ccc4c(c3)OCO4)nc3ccccc23)cc(=O)n(C)c1=O	nt	2	nt	-4*	nt
Cc1cccc2cc(/C=C3\N=C(c4ccccc4)OC3=O)c(N3CCOCC3)nc12	-14	nt	8	-1.4	-6*
O=C(NCc1nc2ccccc2[nH]1)c1cccs1	-7	-2	-3	nt	0.44
Cc1ccc(C2C(C#N)=C(N)Oc3cc4c(cc32)OCO4)cc1 (configuration not stated)	nt	8	-3	-0.52	-4.4*
CCCn1c(NCc2c[nH]c3ccccc23)nc2ccccc21	-3	nt	-2	0.35	-5.9*
CCCCNC(=O)Nc1nnc(-c2ccc(OCC)cc2)o1	-3	nt	-2	0.98	-0.88
O=C(CN1C(=O)C2CC=CCC2C1=O)Nc1nnc(SCc2c(Cl)cccc2Cl)s1 (configuration not stated)	-2	nt	9	-0.49	-0.1
CCOc1cccc2c1OC1(C)CC2NC(=O)N1c1ccc(OC)cc1 (configuration not stated)	-12	7	4	1.1	0.19
Cc1c(C(=O)NCC2COc3ccccc3O2)oc2ccc(S(=O)(=O)N(C)C3CCCCC3)cc12 (configuration not stated)	3	nt	9	-0.51	-4.3*
Cc1cc(Nc2ccccc2)n(-c2ccc(Br)cc2)n1	6	nt	0	-0.28	-7.2*
COc1ccc(-n2c(COc3ccc(Cl)cc3)nnc2SCc2ccc(C#N)cc2)cc1	12	nt	7	-1.5	-4.3*
O=C(NCCSc1c[nH]c2ccccc12)c1ccc(Br)o1	-6	6	-1	nt	-5*
O=C(NCCCN1CCCCCC1)C1CC(=O)N(CCc2ccccc2)C1 (configuration not stated)	-2	0	82*	0.59	0.91
Cc1ccc(S(=O)(=O)NCCc2ccccc2)cc1	-9	nt	-3	0.38	-2.4
COc1ccccc1-n1cnnc1SCC(=O)c1cc(C)n(Cc2cccs2)c1C	41	6	-5	0.96	-2.7
COCCN1C(=O)c2ccccc2C(C(=O)Nc2ccc3c(c2)OCCO3)C1c1ccc(F)cc1 (configuration not stated)	nt	nt	nt	-3.4*	0.55
CCN(Cc1nc2ccccc2c(=O)[nH]1)Cc1cc(=O)oc2cc(OC)ccc12	11	nt	-1	0.75	2.3
COc1ccc(OC)c(Nc2nc(N)nc(CSc3nnc(-c4ccncc4)o3)n2)c1	8	nt	9	nt	nt
Cc1cc(C)cc(NC(=O)Cn2c(=O)oc3cc(S(=O)(=O)N4CC(C)CC(C)C4)ccc32)c1 (configuration not stated)	7	nt	4	nt	-4.3*
CCN(CC)Cc1nc2c(c(=O)[nH]1)C1(CCCC1)Cc1ccccc1-2	nt	nt	nt	-0.8	-6.7*
CCOC(=O)c1c2c(n(C)c1C)C(=O)C(=O)c1ccc(Br)cc1-2	nt	nt	nt	-3.5*	0.35
Clc1cccc(COn2c(-c3ccc(Cl)cc3Cl)nc3ncccc32)c1	11	nt	-1	-1.6	-4.1*
SMILES	CD11b adhes inh	Ec RNAP inh	CD11b adhes enh	Pyk2 oligo antag	Cav32 inh
Cc1ccc(C(=O)CC(Nc2ccc(F)cc2)c2ccccc2)cc1 (configuration not stated)	-1	nt	6	nt	nt
CCn1c(CCNC(=O)c2cccs2)nnc1SCC(=O)Nc1cccc(Cl)c1	nt	nt	nt	-0.91	-1.3
Cc1nc2c(-c3ccccc3)c(C)nn2c(C)c1CCC(=O)NC(C)CCc1ccco1 (configuration not stated)	5	nt	6	nt	-5.7*
O=C(C1CCCCC1)N1CCCC(c2nc(-c3ccc(F)cc3)no2)C1 (configuration not stated)	-1	2	3	0.83	-1.2
O=C1CNC(=O)N1CC(=O)N1CCCc2ccccc21	-8	nt	-1	0.05	1.1
O=C(CSc1nnc2c(n1)[nH]c1ccccc12)Nc1ccc2c(c1)OCO2	5	nt	21	0.65	-0.26
